PubChem BioAssay AID652067 (The Scripps Research Institute Molecular Screening Center, 2013)
The campaign covered roughly 370,000 compounds. About 5,400 (1.5%) were called active. This excerpt belongs to a sample that is enriched for actives. Unmarked numbers belong to inactive results.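 How the source made its calls: active means activation above the mean of all tested compounds plus 3 SD (cut at about 5.5% in these data); inactive means the rest.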

What follows are compounds tested on DAF-12 nuclear receptor (Haemonchus contortus) (assay: H. contortus DAF-12 nuclear receptor activators, primary screen, cell-based, luminescence, HEK293, lit1-tk-luc reporter (AID 652067;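 further: 100% = response to 3 µM Δ7-dafachronic acid high control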)). Conditions: HEK293 hcDAF-12 lit1-tk-luc reporter, at 6.8 µM, stronger effect = higher value, 0% DMSO, 100% Δ7-dafachronic acid.
`COc1ccc(C(=O)NN2C(=O)C3C(c4ccccc4)C=CC(c4ccccc4)C3C2=O)cc1` (stereo not drawn) was tested, and the activation was 0.07%.
`COc1ccc(-n2c(COc3ccc(C)cc3)nnc2SCC(=O)Nc2ccc(Oc3ccccc3)cc2)cc1` gave an activation of -2.93%.
In the case of `COc1ccc(N2CCN(C(=O)CNC(=O)c3ccc(C(C)(C)C)cc3)CC2)cc1`, the activation is reported as -2.42%.
With `O=C(c1cc2ccccc2o1)N1CCN(Cc2ccccc2)CC1` the activation was -2.1%.
Work on `C[C@@H](NC(=O)c1ccccc1OCC(=O)Nc1ccc(I)cc1)C(=O)N(C)Cc1ccccc1` yielded an activation of -0.3%.
Work on `CC1CCN(c2ccc(C(=O)O)cc2NS(=O)(=O)c2ccc(Br)s2)CC1` yielded an activation of 0.68%.
`CN1C(=O)C(Br)(Br)CC1c1cccnc1` (stereo not drawn) was tested, and the activation was 0.36%.
In the case of `Cc1[nH]nc2c1C(c1ccc(Br)cc1)NC2=O` (stereo not drawn), the activation is reported as 1.05%.
For `COC(=O)[C@]12C[C@H](CC(=O)NCc3ccccc3)C(=O)N(CCC3=CCCCC3)C1=C[C@H](C(C)(C)C)O[C@@H]2C`, the activation was 0.06%.
With `O=c1[nH]c(-c2ccccc2)cn1C1CCN(Cc2ccc(-c3nc4ccc(F)cc4nc3-c3ccccc3)cc2)CC1` the activation was 0.07%.
In the case of `CCOC(=O)C1CSCCS(=O)(=O)N1Cc1ccc(Cl)cc1` (stereo not drawn), the activation is reported as -2.38%.
`CCn1c(SCCC(C)C)nnc1-c1c[nH]c2ccccc12` showed an activation of -1.13%.
Compound `CC[C@@H](CCC(=O)N(c1ccccc1)c1ccccc1)C1CC1` has an activation of -2.66%.
In the case of `CN(CCOc1ccccc1)C(=O)c1cc(COc2c(F)cccc2F)on1`, the activation is reported as -1.26%.
`COC(=O)c1c(-c2ccc(OC)cc2)c2c(c3c4cc(OC)ccc4n(S(=O)(=O)c4ccc(F)cc4)c13)C(=O)N(C)C2` gave an activation of -2.09%.
`Cc1cc2c(nc1C)CCCN2C` showed an activation of 1.19%.
For `CCCCN(CC)C(=O)c1ccccc1Oc1ccccc1`, the activation was -2.5%.
`c1cnc(N2CCN(c3ccc4ccccc4n3)CC2)nc1` was tested, and the activation was 9.72% (active).
Work on `COC(=O)c1c(NC(=O)c2ccc(S(=O)(=O)N3CCOCC3)cc2)sc2c1CCN(C(C)C)C2` yielded an activation of 2.7%.
For `CSCCC(NC(=O)c1ccco1)C(=O)Nc1cc(C)ccn1` (stereo not drawn), the activation was 5.45%.
`Cc1ccc(C(=O)NNC2=Nc3cc([N+](=O)[O-])ccc3OC2)cc1` gave an activation of 2.34%.
`CC(C)Cc1oc(C(=O)O)cc1CN` was tested, and the activation was 6.53% (active).
Work on `Cc1cccc(NC(=O)c2cc3c(C)nn(-c4ccccc4)c3s2)c1` yielded an activation of -3.69%.
For `COc1ccc(C2CC(c3cccs3)=NN2C(=O)COC(=O)c2cc3ccccc3cc2O)cc1OC` (stereo not drawn), the activation was -1%.
For `CN(C)CCNC(=O)c1[nH]nc2c1CCc1ccccc1-2`, the activation was 6.06% (active).
Compound `Cc1cc(C(=O)NN=C/C=C/c2ccco2)n[nH]1` has an activation of -0.38%.
With `N#Cc1c(C(F)(F)F)cc(-c2ccc(Cl)cc2)nc1SCC(=O)O` the activation was 6.47% (active).
With `O=C(c1cc(-c2ccc(O)cc2)on1)N1CCOCC1` the activation was 6.07% (active).
`COC(=O)[C@]12C[C@H](CC(=O)NCc3cccc(C(F)(F)F)c3)C(=O)N(Cc3ccc4c(c3)OCO4)C1=C[C@H](COCc1ccccc1)O[C@@H]2C` showed an activation of 0.41%.
In the case of `COc1ccnc(C(=O)N2CCC(Oc3cccnc3)CC2)c1`, the activation is reported as -0.13%.
Compound `COc1cc2cc(CN(CCN3CCCC3)C(=O)Nc3ccccc3Cl)c(=O)[nH]c2cc1OC` has an activation of -0.2%.
`O=C(N/N=C/c1ccc(OCC2COCCO2)cc1)c1ccc(Br)cc1` (stereo not drawn) gave an activation of -1.26%.
With `Cc1nnc(SCC(=O)N2CCN(c3ccccc3)CC2)n1-c1ccccc1` the activation was 6.51% (active).
`COc1ccccc1C(=O)NC(=O)COC(=O)C1CC1` showed an activation of 0.43%.
For `O=C(NCc1cccnc1)c1nc(-c2cccs2)no1`, the activation was 5.95% (active).
Work on `CCn1c(=O)n2n(c1=O)[C@@]1(C=C3CCCC[C@H]32)N=C(NC(=O)c2ccccc2)N(Cc2ccccc2)[C@H]1Cc1ccccc1` yielded an activation of -1.71%.
With `NC(=S)N/N=C/c1coc2cc(Cl)ccc2c1=O` the activation was 5.81% (active).
Work on `Cc1ccc(NC(=O)N2CCC(C(=O)NCc3ccc(F)cc3)CC2)cc1` yielded an activation of -0.76%.
`CCCCCCCCN1C(=O)[C@@H](CC(=O)NCc2ccccc2)C[C@@]2(C(=O)OC)C1=C[C@H](C(C)(C)C)O[C@@H]2C` gave an activation of 1.65%.
In the case of `CC(C)(C)c1ccc(S(=O)(=O)NCC2CCN(C(=O)C(=O)c3cc4ccccc4o3)CC2)cc1`, the activation is reported as -1.1%.
With `COc1cccc(CNC(=O)[C@H]2CCCN2C(=O)[C@H]2CCCN2C(=O)c2cc(F)cc(F)c2)c1` the activation was -1.64%.
In the case of `Cn1c(=NC(=O)C2CC2)sc2cc(F)cc(F)c21`, the activation is reported as 7.5% (active).
In the case of `CCOc1ccccc1-c1cc(C(=O)N/N=C(\C)c2cccnc2)c2ccccc2n1`, the activation is reported as 1.52%.
For `CC(=O)N1C(=O)/C(=C2\SC(=S)N(NC(=O)c3ccc(O)cc3)C2=O)c2ccccc21`, the activation was 8.31% (active).
Work on `COC(=O)[C@@]12CCCCC3=C1N(CCC3)C(=O)[C@H]2CC(=O)NCc1cccc2ccccc12` yielded an activation of -2.45%.
Compound `COCCCNc1nc2ccccc2nc1NS(=O)(=O)c1ccc(F)cc1` has an activation of 4.77%.
For `NS(=O)(=O)c1ccccc1NC(=O)c1c(O)c2ccccc2[nH]c1=O`, the activation was 15.2% (active).
`COc1ccccc1CCNC(=O)C1CCN(c2nc(C)cc(C)n2)CC1` was tested, and the activation was -0.5%.
Work on `COC(=O)C1(C)NC(c2ccccc2OC)C2C(=O)N(c3ccccc3)C(=O)C21` (stereo not drawn) yielded an activation of -2.14%.
`NS(=O)(=O)c1cc(C(=O)NCCOc2ccccc2)c(Cl)cc1Cl` showed an activation of -2.95%.
Compound `O=C(N/N=C/c1cc([N+](=O)[O-])ccc1O)/C(=C\c1cccs1)NC(=O)c1ccccc1` has an activation of 2.67%.
`CCOc1ccc(C(O)Cn2c(=N)n(CCN3CCCCC3)c3ccccc32)cc1` (stereo not drawn) gave an activation of -0.25%.
Work on `CSc1nc2nc3c(c(=O)n2[nH]1)CCC3` yielded an activation of 0.72%.
Work on `COC(=O)[C@H](CC(C)C)NS(=O)(=O)c1c(F)cccc1F` yielded an activation of 0.07%.
Work on `COc1ccc(C(C)(O)c2nc(-c3cc(F)cc(F)c3)cs2)cc1` (stereo not drawn) yielded an activation of -1.58%.
With `N#Cc1ccsc1NC(=O)CN1CCCCC1` the activation was -2.18%.
Compound `CCOc1ccc(-n2c(SCC(=O)Nc3cc(C)c(NC(=O)c4ccccc4)cc3OC)nnc2-c2cccc(Cl)c2)cc1` has an activation of -2.73%.
`COc1cccc(-c2nc(CS(=O)(=O)CC(=O)NCCc3ccc(OC)c(OC)c3)c(C)o2)c1` gave an activation of -1.4%.
With `CCCCN(C)C(=O)c1ccc2c(c1)N(CC)C(=O)c1ccccc1S2(=O)=O` the activation was 6.63% (active).
Compound `CCOC(=O)c1c(NC(=O)C2(C)Cc3ccccc3C(=O)O2)sc2c1CCCC2` (stereo not drawn) has an activation of -3.38%.
Compound `O=C(O)CSc1nccc2ccccc12` has an activation of 0.9%.
For `CC(=O)c1ccc(NC(=O)c2sc3nc4n(c(=O)c3c2C)CCCCC4)cc1`, the activation was 3.47%.
Work on `COC(=O)CNC(=O)c1ccc2c(c1)S(=O)(=O)c1ccccc1C2=O` yielded an activation of -0.44%.
`O=C(Nc1ncccc1O)c1ccc(S(=O)(=O)N2CCCC2)cc1` was tested, and the activation was 1.37%.
`COC1=C[C@H](C(=O)NCCNC(C)=O)[C@H](C)[C@@H](c2ccccc2)CC1=O` gave an activation of -2.16%.
Compound `COc1ccc2cc(CCl)c(Cl)nc2c1` has an activation of -0.92%.
Compound `CN(CC(=O)Nc1ccc(Cl)cc1)CC(=O)Nc1cccc2ccccc12` has an activation of -0.93%.
In the case of `O=C(Nc1ncccc1O)c1ccc(C(=O)c2ccccc2)cc1`, the activation is reported as 7.52% (active).
With `C=CCN1C(=O)N(Cc2ccccc2)c2ccccc2S1(=O)=O` the activation was 2.1%.
Compound `CC(C)Cn1c(CCC(=O)O)ccc1-c1cccs1` has an activation of -0.34%.
With `CCOc1ccc(/C(O)=C2\C(=O)C(=O)N(c3ccc(OC)cc3)C2c2ccccc2[N+](=O)[O-])cc1` (stereo not drawn) the activation was 6.27% (active).
For `COc1ccc(C(=O)O/N=C(\N)c2ccccn2)cc1[N+](=O)[O-]`, the activation was 6.36% (active).
In the case of `Cc1c(C)n2c(SCC(=O)NC3CCCC3)nnc2[nH]c1=O`, the activation is reported as -0.71%.
For `CC[C@H](C)[C@H]1CNC(=O)C(=O)N1CC1CCN(CCc2ccc(OC)c(OC)c2)CC1`, the activation was -1.29%.
Compound `O=C(Nc1ccc(N2CCOCC2)c(Cl)c1)c1ccc(S(=O)(=O)N2CCOCC2)cc1` has an activation of -2.07%.
In the case of `COc1ccc(/C=N/Nc2ncnc3sc4c(c23)CCCC4)cc1O`, the activation is reported as 2.31%.
For `COc1ccc(/C=C2\CC3(OC(C)=O)CCCN2C3)cc1` (stereo not drawn), the activation was -3.46%.
With `Cc1cc(C)nc(Nc2n[nH]c(-c3ccccc3N)n2)n1` the activation was 8.9% (active).
In the case of `Cc1ccc(CN2CCCCC(NC(=O)C3CCCCC3)C2=O)cc1` (stereo not drawn), the activation is reported as -1.6%.
For `Cc1ccc(OCc2nc3ccccc3n2C)cc1`, the activation was 11.3% (active).
Compound `CNC(=O)c1sc(Nc2ccc(OCc3ccccc3)cc2)nc1C` has an activation of -3.73%.
`CN1C(=O)/C(=C\c2cc(Br)cs2)c2ccccc21` was tested, and the activation was 6.07% (active).
Work on `Cc1cccc(N2CCN(Cc3c(C)n(C)n(-c4ccccc4)c3=O)CC2)c1C` yielded an activation of -2.12%.
With `Cc1[nH]c2ccccc2c1CC(=O)Nc1ccc(Nc2cccnc2)c(-c2cccc(Cl)c2)c1` the activation was 1.03%.
Compound `N#Cc1ccccc1OC[C@@H](O)CN1CCC(C(O)(c2ccccc2)c2ccccc2)CC1` has an activation of -1.36%.
In the case of `CN(CC(=O)Nc1ccc(Cl)cc1)C(=O)c1ccc(COc2ccccc2)cc1`, the activation is reported as -1.47%.
With `c1ccc2sc(NN=C3CCCC3)nc2c1` the activation was 9.02% (active).
In the case of `Cc1csc(NC(=O)c2ccc(C)s2)n1`, the activation is reported as 6.44% (active).
For `C=C1C(C(C)C)N(C)C2=NC(c3ccccc3)CC(=O)N12` (stereo not drawn), the activation was -1.26%.
Work on `Nc1[nH]c(/C=C2/CCCCC2n2[nH]c(=O)n(-c3ccccc3)c2=O)c(Cc2ccccc2)[n+]1Cc1ccccc1` (stereo not drawn) yielded an activation of -2.89%.
In the case of `Cc1cccc2c1N(CCOc1ccccc1)C(=O)C2=O`, the activation is reported as -2.22%.
In the case of `COC(=O)C1=C(C)N(Cc2ccccc2C(F)(F)F)C(=NCC2CC2)NC1c1cccc(Cl)c1` (stereo not drawn), the activation is reported as -1.98%.
For `Cc1ccc(N)cc1CN1CCN(c2ncc(Cc3ccccc3)cn2)CC1`, the activation was -1.34%.
